Source: PubChem
In the library only some 3.5% were active in any assay of this set; here they are far more common.
MITF primary: MITF inhibitors, primary screen, biochemical, AlphaScreen, human | Microphthalmia-associated transcription factor (Homo sapiens), O75030 | AlphaScreen MITF homodimerization, bead proximity signal | inhibition, % at 2.6 µM | 650,000 tested, 0.91% active | AID 1259374, 2018; in the data active = inhibition above about 50%;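 note: 0% = vehicle wells with protein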
TEAD-YAP block: TEAD-YAP interaction inhibition, primary screen, TEAD-YAP interaction inhibitor project, luminescence, HEK-TIYL cells | AID 1259422, 2018 | TEAD-Gal4/YAP UAS-luciferase luminescence | 640,000 tested, 1.4% active | inhibition, % at 9.12 µM; in the data active = inhibition above about 32%;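 note: 0% = median of test compound wells and 100% = reference inhibitor wells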
GPR151 ag: activators of human GPR151, primary screen, cell-based, PathHunter beta-arrestin, luminescence | G-protein coupled receptor 151 (Homo sapiens), Q8TDV0 | PathHunter beta-arrestin GPR151 cells | activation, % at 11.2 µM | 650,000 tested, 1% active; in the data active = activation above about 4.9%;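 note: 0% = median of compound wells and 100% = cells with positive control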
FBW7 act: FBW7 E3 ligase activators, primary screen, biochemical, AlphaScreen, human; AlphaScreen FBW7–phospho-cyclin E peptide binding, activator screen; normalized activity (activation), % at 26.1 µM; 650,000 tested, 0.13% active; AID 1259310, 2017; in the data active = normalized activity above about 1.9%;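 note: purified mutant Fbw7 with reduced substrate affinity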
Target sequence (Q969H0 whole entry, looked up): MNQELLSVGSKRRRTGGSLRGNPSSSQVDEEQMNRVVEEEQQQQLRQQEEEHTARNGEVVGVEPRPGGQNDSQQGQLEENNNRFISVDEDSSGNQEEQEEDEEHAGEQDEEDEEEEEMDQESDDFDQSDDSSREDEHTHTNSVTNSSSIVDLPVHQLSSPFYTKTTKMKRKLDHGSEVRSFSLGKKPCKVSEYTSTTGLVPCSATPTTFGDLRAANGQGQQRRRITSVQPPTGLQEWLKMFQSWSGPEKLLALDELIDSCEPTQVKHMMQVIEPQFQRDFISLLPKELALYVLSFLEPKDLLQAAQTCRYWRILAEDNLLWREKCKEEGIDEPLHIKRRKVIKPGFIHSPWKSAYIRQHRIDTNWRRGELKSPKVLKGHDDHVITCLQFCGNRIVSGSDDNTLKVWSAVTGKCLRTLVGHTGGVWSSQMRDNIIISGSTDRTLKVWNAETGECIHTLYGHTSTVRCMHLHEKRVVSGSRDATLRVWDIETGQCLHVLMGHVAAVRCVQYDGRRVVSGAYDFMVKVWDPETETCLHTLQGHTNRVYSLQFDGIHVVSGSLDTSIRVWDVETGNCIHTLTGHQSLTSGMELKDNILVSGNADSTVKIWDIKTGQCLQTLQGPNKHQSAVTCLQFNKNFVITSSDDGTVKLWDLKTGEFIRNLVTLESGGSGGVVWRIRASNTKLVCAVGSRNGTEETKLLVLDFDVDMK
Numbers without * were called inactive.

SMILES | MITF primary | TEAD-YAP block | GPR151 ag | FBW7 act
Cc1nc(C)c(C(=O)N2CCN(Cc3csc(-c4ccccc4)n3)CC2)s1 | 1 | 40* | 1 | 0
O=C(Cc1ccccc1)OCc1ccc(-c2ccc(Br)cc2)o1 | -11 | -17 | -2 | 0
COc1ccc(Cl)cc1C(=O)Nc1cccc(-c2nnc(-c3ccco3)o2)c1 | 18 | 8 | 1 | 0
Cc1oc2c(c1C(=O)O)C(=O)c1ccccc1C2=O | 0 | -6 | 1 | 0
O=C(O)c1cc2c([nH]c1=O)CCCC2 | 6 | 1 | 1 | 0
CNC(=O)COC(=O)c1cc(S(=O)(=O)NCC(C)C)c(Cl)cc1Cl | -3 | -6 | 1 | 0
CN(C)c1ccc(/C=N/NC(=O)c2n[nH]c3c2CCC3)cc1 | 10 | 35* | 1 | 0
Cc1cccc2cc(CN(CCc3ccccc3)C(=O)c3ccncc3)c3nnnn3c12 | 12 | -2 | -1 | 1
O=C1NC(=O)C(CCCc2ccccc2)(C2CCN(C(=O)Cc3cccs3)CC2)N1 (centres undefined) | -18 | 6 | 0 | 0
COc1ccc(C(=O)NCc2ccc(S(N)(=O)=O)cc2)cc1OC | 12 | 0 | 1 | 2.4*
O=C(N/N=C/c1cc([N+](=O)[O-])ccc1O)c1ccccc1O | 87* | 7 | 0 | 0
COc1cccc(/C(C)=N/NC(=O)c2cc(-c3cccnc3)nc3ccccc23)c1 | 7 | 10 | -1 | 0
CC1(C)CC(=O)C2=C(C1)OC1=C(C(=O)CC(C)(C)C1)C2c1cc(C(C)(C)C)c(O)c(C(C)(C)C)c1 | 8 | 0 | 1 | 0
O=C(CCN1C(=O)c2cccc3cccc(c23)C1=O)N1CCN(Cc2ccccc2)CC1 | 13 | -1 | -1 | 0
Cc1ccc(N2CC(C(=O)O)CC2=O)c(C)c1 (centres undefined) | -6 | 9 | 0 | 0
CN(C)c1ccc(/C=N\NC(=O)CN2CCN(Cc3ccccc3)CC2)cc1 | -4 | 5 | 1 | 0
CCC(=O)N1CCCc2ccc(NC(=O)NCc3cccc4ccccc34)cc21 | 8 | -7 | 1 | 14*
Fc1cc(-c2nc(Nc3ccc(CN4CCCCC4)cc3)ncc2F)cc(N2CCOCC2)c1 | -9 | 92* | 2 | 0
CCOC(=O)c1c(C)oc2ccc(N(C(=O)c3ccncc3)S(=O)(=O)c3ccc(C)cc3)cc12 | -2 | 48* | 1 | 0
CCCN1CCc2nnc(C(C)NC(=O)CCOC)n2CC1 (centres undefined) | -9 | -6 | -1 | 1
Cc1c(NC(=O)c2cc(-c3ccccc3)nc3ccccc23)c(=O)n(-c2ccccc2)n1C | -3 | 33* | 0 | 0
CCOC(=O)CSC1=C(C#N)C(c2ccc(F)cc2)CC(=O)N1 (centres undefined) | 15 | 42* | -2 | 0
CCOC(=O)c1cnn(-c2nc3ccccc3[nH]2)c1N | 16 | 42* | -6 | 0
CN1CCN(c2nc(N(c3ccccc3)c3ccccc3)nc(-n3ccnc3)n2)CC1 | -2 | -1 | -1 | 0
COc1ccc(-c2nc(CSCC(=O)NCC(OC)OC)c(C)o2)cc1 | 18 | 6 | 1 | 0
SMILES | MITF primary | TEAD-YAP block | GPR151 ag | FBW7 act
CC(=C\c1ccco1)/C=C1/SC(=S)N(CC(=O)O)C1=O | 54* | -5 | 0 | -1
COc1ccc(C(=O)NC(Nc2cccc(Cl)c2)C(=O)c2ccccc2)cc1 (centres undefined) | 0 | -6 | -1 | 0
NC(=O)c1c(NC(=O)COc2ccc(F)cc2F)sc2c1CCCC2 | 2 | -8 | 2 | 0
CCOc1ccc(NC(=O)c2ccc(F)c(S(=O)(=O)N3CCN(c4ccccc4)CC3)c2)cc1 | 0 | 37* | 1 | 0
Cc1cc(Nc2ccc(N3CCOCC3)cc2)nc(Nc2nc3ccccc3n2C)n1 | 7 | 42* | 1 | 0
CCCN1C(=O)NC2(CCN(C(=O)C(C)Oc3ccccc3)CC2)C1=O (centres undefined) | 1 | -2 | -1 | 0
CC1=Nc2cc(C(=O)NCCN(C)C)ccc2Sc2ccc(Cl)cc21 | -6 | 56* | 0 | 0
O=C(Cc1ccc2c(c1)OCO2)Nc1cc(Nc2ccccc2-c2ncn[nH]2)c(F)cn1 | 19 | 54* | -1 | 1
COc1ccc(CNC(=O)Cc2nn(C)c(=O)c3ccccc23)cc1 | 7 | 38* | 0 | 0
NC(=O)c1c(NC(=O)c2nc3ccccc3s2)sc2c1CCCCC2 | 15 | 62* | -2 | 0
COCc1cc(CN2CCC(C)CC2)c(O)c2ncccc12 | 104* | 65* | 0 | -1
O=C(N/N=C/c1ccccc1F)c1cc(O)c(O)c(O)c1 | 55* | -13 | -1 | 0
O=C(CSc1nnnn1-c1cccc(F)c1)c1ccc2c(c1)OCCO2 | -9 | 78* | 1 | 0
